# Source: the supplement of paper PMC8728848
# This excerpt belongs to a sample that is enriched for the strongest signals.
# B1: CM2 (Cordyceps militaris) (protein)
# chain: MEIAEQNVGKSCAIVNLIPPKEGSNIWTAKQVTIARNLPPNRGTGRHQIDWSFGPVKVTGYVDTTNWEIGVTVSIMGIDLGTVYGNLRDGVVLNVDLFLAKGQVRFYLKNGNEVWVHLSVEIRFDGKFEGDYKIITV
# Key:
# Test in all cases: glycan array binding signal (z-score within array); higher = stronger binding
# Conditions in all cases: glycan notation: IUPAC condensed, linker removed
# [1] = target: Fuc(a1-2)Gal(b1-3)GalNAc(b1-4)[Neu5Ac(a2-3)]Gal(b1-4)Glc
# Outline: (§1)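 Negative Z-scores can be read as non-binding. The Z-score is calculated within each array and then averaged across arrays of one protein sequence at different concentrations or buffers and across linkers. Arrays, 3228 in all, were curated from the Consortium for Functional Glycomics database and kept only where the protein sequence was available.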
# Fuc(a1-2)Gal(b1-4)Glc6S = target: Fuc(a1-2)Gal(b1-4)Glc6S
# Outline: as §1
# [2] = target: Fuc(a1-2)[Gal(a1-3)]Gal(b1-4)[Fuc(a1-3)]GlcNAc
# Outline: as §1
# [3] = target: Fuc(a1-2)[GalNAc(a1-3)]Gal(b1-3)GlcNAc
# Outline: as §1
# [4] = target: Fuc(a1-2)[GalNAc(a1-3)]Gal(b1-3)GlcNAc(b1-3)GalNAc
# Outline: as §1
# [5] = target: Fuc(a1-2)[GalNAc(a1-3)]Gal(b1-4)GlcNAc(b1-2)Man(a1-3)[Fuc(a1-2)[GalNAc(a1-3)]Gal(b1-4)GlcNAc(b1-2)Man(a1-6)]Man(b1-4)GlcNAc(b1-4)[Fuc(a1-6)]GlcNAc
# Outline: as §1
# [6] = target: Fuc(a1-3)[Gal(b1-4)]GlcNAc
# Outline: as §1
# [7] = target: Gal(a1-3)Gal(b1-3)GlcNAc(b1-2)Man(a1-3)[Gal(a1-3)Gal(b1-3)GlcNAc(b1-2)Man(a1-6)]Man(b1-4)GlcNAc(b1-4)GlcNAc
# Outline: as §1
# [8] = target: Gal(a1-3)Gal(b1-4)GlcNAc(b1-6)GalNAc
# Outline: as §1
# [9] = target: Gal(b1-3)GlcNAc(b1-3)Gal(b1-4)GlcNAc(b1-2)[Gal(b1-3)GlcNAc(b1-3)Gal(b1-4)GlcNAc(b1-6)]Man(a1-6)[Gal(b1-3)GlcNAc(b1-3)Gal(b1-4)GlcNAc(b1-2)Man(a1-3)]Man(b1-4)GlcNAc(b1-4)[Fuc(a1-6)]GlcNAc
# Outline: as §1
# [10] = target: Gal(b1-3)[Fuc(a1-4)]GlcNAc(b1-6)GalNAc
# Outline: as §1
# [11] = target: Gal(b1-3)[Neu5Ac(b2-6)]GalNAc
# Outline: as §1
# [12] = target: Gal(b1-4)GlcNAc(b1-2)Man(a1-3)[Gal(b1-4)GlcNAc(b1-2)Man(a1-6)]Man(b1-4)GlcNAc(b1-4)GlcNAc
# Outline: as §1
# [13] = target: Gal(b1-4)GlcNAc(b1-3)Gal(b1-4)GlcNAc(b1-2)[Gal(b1-4)GlcNAc(b1-3)Gal(b1-4)GlcNAc(b1-6)]Man(a1-6)[Gal(b1-4)GlcNAc(b1-3)Gal(b1-4)GlcNAc(b1-2)Man(a1-3)]Man(b1-4)GlcNAc(b1-4)[Fuc(a1-6)]GlcNAc
# Outline: as §1
# [14] = target: Gal(b1-4)GlcNAc(b1-3)Gal(b1-4)GlcNAc(b1-3)Gal(b1-4)GlcNAc(b1-2)Man(a1-3)[Gal(b1-4)GlcNAc(b1-3)Gal(b1-4)GlcNAc(b1-3)Gal(b1-4)GlcNAc(b1-2)Man(a1-6)]Man(b1-4)GlcNAc(b1-4)[Fuc(a1-6)]GlcNAc
# Outline: as §1
# [15] = target: Gal(b1-4)GlcNAc(b1-3)Gal(b1-4)GlcNAc(b1-3)Gal(b1-4)GlcNAc(b1-3)Gal(b1-4)GlcNAc(b1-2)[Gal(b1-4)GlcNAc(b1-3)Gal(b1-4)GlcNAc(b1-3)Gal(b1-4)GlcNAc(b1-3)Gal(b1-4)GlcNAc(b1-6)]Man(a1-6)[Gal(b1-4)GlcNAc(b1-3)Gal(b1-4)GlcNAc(b1-3)Gal(b1-4)GlcNAc(b1-3)Gal(b1-4)GlcNAc(b1-2)Man(a1-3)]Man(b1-4)GlcNAc(b1-4)[Fuc(a1-6)]GlcNAc
# Outline: as §1
# Gal3S(b1-3)GlcNAc = target: Gal3S(b1-3)GlcNAc
# Outline: as §1
# Gal3S6S(b1-4)GlcNAc6S = target: Gal3S6S(b1-4)GlcNAc6S
# Outline: as §1
# Gal6S(b1-3)GlcNAc = target: Gal6S(b1-3)GlcNAc
# Outline: as §1
# [16] = target: GlcA3S(b1-3)Gal(b1-4)GlcNAc(b1-3)Gal(b1-4)Glc
# Outline: as §1
# [17] = target: GlcNAc(b1-3)Gal(b1-4)GlcNAc(b1-2)Man(a1-3)[GlcNAc(b1-3)Gal(b1-4)GlcNAc(b1-2)Man(a1-6)]Man(b1-4)GlcNAc(b1-4)[Fuc(a1-6)]GlcNAc
# Outline: as §1
# [18] = target: GlcNAc(b1-3)Gal(b1-4)GlcNAc(b1-3)Gal(b1-4)GlcNAc(b1-2)[GlcNAc(b1-3)Gal(b1-4)GlcNAc(b1-3)Gal(b1-4)GlcNAc(b1-6)]Man(a1-6)[GlcNAc(b1-3)Gal(b1-4)GlcNAc(b1-3)Gal(b1-4)GlcNAc(b1-2)Man(a1-3)]Man(b1-4)GlcNAc(b1-4)[Fuc(a1-6)]GlcNAc
# Outline: as §1
# [19] = target: GlcNAc(b1-3)Gal(b1-4)GlcNAc(b1-3)Gal(b1-4)GlcNAc(b1-3)Gal(b1-4)GlcNAc(b1-2)Man(a1-3)[GlcNAc(b1-3)Gal(b1-4)GlcNAc(b1-3)Gal(b1-4)GlcNAc(b1-3)Gal(b1-4)GlcNAc(b1-2)Man(a1-6)]Man(b1-4)GlcNAc(b1-4)GlcNAc
# Outline: as §1
# GlcNAc(b1-3)GalNAc = target: GlcNAc(b1-3)GalNAc
# Outline: as §1
# [20] = target: Kdn(a2-3)Gal(b1-4)[Fuc(a1-3)]GlcNAc
# Outline: as §1
# [21] = target: Man(a1-2)Man(a1-3)[Man(a1-2)Man(a1-6)]Man(a1-6)[Man(a1-2)Man(a1-2)Man(a1-3)]Man
# Outline: as §1
# [22] = target: Man(a1-3)[Man(a1-6)]Man(a1-6)[Man(a1-2)Man(a1-3)]Man(b1-4)GlcNAc(b1-4)GlcNAc
# Outline: as §1
# [23] = target: Neu5Ac(a2-3)Gal(b1-3)GlcNAc(b1-2)Man(a1-3)[GlcNAc(b1-4)][Neu5Ac(a2-3)Gal(b1-3)GlcNAc(b1-2)Man(a1-6)]Man(b1-4)GlcNAc(b1-4)GlcNAc
# Outline: as §1
# [24] = target: Neu5Ac(a2-3)Gal(b1-3)]Neu5Ac(a2-3)Gal(b1-4)]GlcNAc
# Outline: as §1
# [25] = target: Neu5Ac(a2-3)Gal(b1-4)GlcNAc(b1-2)Man(a1-3)[Neu5Ac(a2-6)Gal(b1-4)GlcNAc(b1-2)Man(a1-6)]Man(b1-4)GlcNAc(b1-4)GlcNAc
# Outline: as §1
# [26] = target: Neu5Ac(a2-3)Gal(b1-4)GlcNAc(b1-3)Gal(b1-4)GlcNAc(b1-3)GalNAc
# Outline: as §1
# [27] = target: Neu5Ac(a2-3)Gal(b1-4)GlcNAc(b1-3)Gal(b1-4)GlcNAc(b1-6)[Gal(b1-3)]GalNAc
# Outline: as §1
# [28] = target: Neu5Ac(a2-3)Gal(b1-4)GlcNAc(b1-6)[Gal(b1-3)]GalNAc
# Outline: as §1
# [29] = target: Neu5Ac(a2-3)Gal(b1-4)[Fuc(a1-3)]GlcNAc(b1-3)Gal
# Outline: as §1
# [30] = target: Neu5Ac(a2-3)[GalNAc(b1-4)]Gal(b1-4)GlcNAc(b1-3)GalNAc
# Outline: as §1
# [31] = target: Neu5Ac(a2-6)Gal(b1-4)GlcNAc
# Outline: as §1
# [32] = target: Neu5Ac(a2-6)Gal(b1-4)GlcNAc(b1-2)Man
# Outline: as §1
# [33] = target: Neu5Ac(a2-6)Gal(b1-4)GlcNAc(b1-2)Man(a1-3)[Man(a1-6)]Man(b1-4)GlcNAc(b1-4)GlcNAc
# Outline: as §1
# [34] = target: Neu5Ac(a2-6)Gal(b1-4)GlcNAc(b1-2)[Neu5Ac(a2-6)Gal(b1-4)GlcNAc(b1-6)]Man(a1-6)[Neu5Ac(a2-6)Gal(b1-4)GlcNAc(b1-2)Man(a1-3)][GlcNAc(b1-4)]Man(b1-4)GlcNAc(b1-4)GlcNAc
# Outline: as §1
# [35] = target: Neu5Ac(a2-6)Gal(b1-4)GlcNAc(b1-6)[Gal(b1-3)GlcNAc(b1-3)]Gal(b1-4)Glc
# Outline: as §1
# [36] = target: Neu5Ac(a2-6)Gal(b1-4)GlcNAc6S
# Outline: as §1
# Neu5Ac(a2-6)GalNAc = target: Neu5Ac(a2-6)GalNAc
# Outline: as §1
# [37] = target: Neu5Ac(a2-8)Neu5Ac(a2-3)Gal(b1-4)Glc
# Outline: as §1
# [38] = target: Neu5Ac(a2-8)Neu5Ac(a2-8)Neu5Ac(a2-3)[Gal(b1-3)GalNAc(b1-4)]Gal(b1-4)Glc
# Outline: as §1
# [39] = target: Neu5Ac(a2-8)Neu5Gc(a2-3)Gal(b1-4)GlcNAc
# Outline: as §1
binder,measurement,setting,value
B1,glycan array binding signal (z-score),[1],0.28
same,glycan array binding signal (z-score),Fuc(a1-2)Gal(b1-4)Glc6S,-0.639
same,glycan array binding signal (z-score),[2],1.81
same,glycan array binding signal (z-score),[3],1.61
same,glycan array binding signal (z-score),[4],1.29
same,glycan array binding signal (z-score),[5],0.394
same,glycan array binding signal (z-score),[6],0.057
same,glycan array binding signal (z-score),[7],-0.635
same,glycan array binding signal (z-score),[8],-0.847
same,glycan array binding signal (z-score),[9],0.677
same,glycan array binding signal (z-score),[10],0.038
same,glycan array binding signal (z-score),[11],0.422
same,glycan array binding signal (z-score),[12],-1.28
same,glycan array binding signal (z-score),[13],2.29
same,glycan array binding signal (z-score),[14],3.05
same,glycan array binding signal (z-score),[15],1.2
same,glycan array binding signal (z-score),Gal3S(b1-3)GlcNAc,0.015
same,glycan array binding signal (z-score),Gal3S6S(b1-4)GlcNAc6S,3.73
same,glycan array binding signal (z-score),Gal6S(b1-3)GlcNAc,-0.595
same,glycan array binding signal (z-score),[16],0.06
same,glycan array binding signal (z-score),[17],2.3
same,glycan array binding signal (z-score),[18],3.55
same,glycan array binding signal (z-score),[19],-0.287
same,glycan array binding signal (z-score),GlcNAc(b1-3)GalNAc,-0.452
same,glycan array binding signal (z-score),[20],0.801
same,glycan array binding signal (z-score),[21],2.53
same,glycan array binding signal (z-score),[22],2.43
same,glycan array binding signal (z-score),[23],1.74
same,glycan array binding signal (z-score),[24],3.98
same,glycan array binding signal (z-score),[25],0.37
same,glycan array binding signal (z-score),[26],3.11
same,glycan array binding signal (z-score),[27],-1.25
same,glycan array binding signal (z-score),[28],-0.406
same,glycan array binding signal (z-score),[29],0.036
same,glycan array binding signal (z-score),[30],0.919
same,glycan array binding signal (z-score),[31],-0.125
same,glycan array binding signal (z-score),[32],2.54
same,glycan array binding signal (z-score),[33],-0.907
same,glycan array binding signal (z-score),[34],-0.924
same,glycan array binding signal (z-score),[35],-1.25
same,glycan array binding signal (z-score),[36],-1.69
same,glycan array binding signal (z-score),Neu5Ac(a2-6)GalNAc,0.447
same,glycan array binding signal (z-score),[37],-0.496
same,glycan array binding signal (z-score),[38],-0.622
same,glycan array binding signal (z-score),[39],-1.52
